The values that follow come from PubChem BioAssay AID1259418 (Broad Institute, 2018).

Hit rate of the full screen: of about 3,400 compounds, about 840 (25%) were called active. Inconclusive results (about 11%) are left out. A selection follows. Results with a measured potency or affinity are listed apart. Values without a mark were called inactive.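 Rule for the calls: active = fitted half-maximal concentration of signal decrease at or below twice the sample's top tested concentration; inconclusive = flat curve between -70 and -30 percent, or poor fit; inactive = flat within 30 percent, signal rise, or potency above limit.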

The nature of the assay: inhibitors of Toxoplasma growth in IFN-γ-primed HeLa – cell-based, ME49Luc, luciferase, 72 h, dose response (AID 1259418). Particulars: T. gondii ME49Luc in IFN-y HeLa, stronger effect = lower value, -100% = high-dose IFN-γ control wells; at 19.5 µM unless noted.
On to `COc1ccc(NC(=O)Nc2ccc(-c3nc(-c4ccccc4)co3)cc2)c(OC)c1`, for which the max activity was 53.6% [at 10 µM].

For `O=C(CC(F)(F)F)N1C[C@@H]2[C@H](c3ccccc31)[C@H](CO)N2CC1CCOCC1`, the max activity was 54.6%.

As to `Cc1oc(-c2ccccc2Cl)nc1Cn1c(=O)c2cccnc2n(-c2ccccc2)c1=O`, the max activity was 6.15% [at 5 µM].

Consider `O=C(CCC1Nc2c3ccccc3nc(=S)n2C1=O)N1CCN(c2ccccc2F)CC1` (centres undefined), for which the max activity was 35.9%.

Turning to `Cc1ccc(C)c(N2CCN(C(=O)CC3Nc4c5ccccc5nc(=S)n4C3=O)CC2)c1` (centres undefined), the max activity was 190% [at 10 µM].

With `O=C(CC1Nc2c3ccccc3nc(=S)n2C1=O)N1CCN(c2cccc(C(F)(F)F)c2)CC1` (centres undefined), the max activity is 105%.

In the case of `COc1ccccc1CNC(=O)CCC1Nc2c3ccccc3nc(=S)n2C1=O` (centres undefined), the max activity is 15% [at 2.6 µM].

With `COc1cccc(N2CCN(C(=O)CC3Nc4c5ccccc5nc(=S)n4C3=O)CC2)c1` (centres undefined), the max activity is 50.6%.

For the molecule `Cc1ccc(Cl)cc1N1CCN(C(=O)CC2Nc3c4ccccc4nc(=S)n3C2=O)CC1` (centres undefined), the max activity is 25.8% [at 0.35 µM].

Consider `Cc1cccc(-c2nc(Cn3nnc(-c4nc(-c5ccc(OC(F)(F)F)cc5)no4)c3C)c(C)o2)c1`, for which the max activity was -4.39% [at 0.35 µM].

With `Cc1oc(-c2cccc(Cl)c2)nc1CSc1nc2c(c(=O)[nH]1)CN(Cc1ccccc1)CC2`, the max activity is 20.2% [at 0.35 µM].

In the case of `CCCc1cc(C2CCCN2C(=O)c2cc(C(F)(F)F)nn2C)no1` (centres undefined), the max activity was 13.3% [at 0.16 µM].

`Fc1ccccc1CSc1nc(NCc2ccco2)c2ccccc2n1`: the max activity is 15% [at 2.6 µM].

As to `Clc1ccccc1CSc1nc(NCCc2ccccc2)c2ccccc2n1`, the max activity was 13.2% [at 5 µM].

Regarding `COc1ccc(CNc2nc(SCc3ccccc3F)nc3ccccc23)cc1`, the max activity is 8.85% [at 0.68 µM].

Consider `Clc1ccc(CNc2nc(SCc3ccccc3Cl)nc3ccccc23)cc1`, for which the max activity was -19% [at 10 µM].

As to `Cc1nc(N2CCOCC2)nc2c1CCN(C(=O)C1CC1)CC2`, the max activity is 58.7%.

As for `Clc1ccc(-n2ncc3c(NC4CCCCCCCCCCC4)ncnc32)cc1`, the max activity was -21.9% [at 10 µM].

Turning to `COC(=O)CC(=O)Nc1ccc(-c2nc(-c3ccc(C)cc3C)co2)cc1`, the max activity is 87.6%.

For `Cc1ccccc1C(=O)Nc1ccc(-c2nc(-c3ccccc3)co2)cc1`, the max activity was 95.8% [at 10 µM].

As for `COc1ccccc1NC(=O)Nc1ccc(-c2nc(-c3ccc(C)cc3)co2)cc1`, the max activity was -11.4% [at 0.35 µM].

For the molecule `COc1cc(C(=O)Nc2ccc(-c3nc(-c4ccccc4)co3)cc2)cc(OC)c1OC`, the max activity is -19.1% [at 0.16 µM].

On to `Cc1ccc(-c2coc(-c3ccc(NC(=O)c4ccccc4C)cc3)n2)cc1`, for which the max activity is 104%.

Take `Cc1cc(C)c2c(=O)n(Cc3nc(-c4ccccc4Cl)oc3C)c(=O)n(-c3ccccc3)c2n1`: the max activity was -23.7% [at 10 µM].

With `Cc1ccc(-c2coc(-c3ccc(NC(=O)Nc4cccc(F)c4)cc3)n2)cc1`, the max activity was -17.7% [at 0.35 µM].

Consider `Cc1ccc(S(=O)(=O)Nc2ccc(-c3nc(-c4ccc(C)c(C)c4)co3)cc2)cc1`, for which the max activity was 33.8% [at 10 µM].

Turning to `Cc1oc(-c2cccc(Cl)c2)nc1Cn1nnc(-c2nc(-c3cccnc3)no2)c1C`, the max activity is 8.12% [at 10 µM].

Consider `C/C=C/c1ccc(C2[C@H]3CNC[C@@H]2N3Cc2cc(F)ccc2F)cc1` (some centres undefined), for which the max activity was 24.5% [at 10 µM].

As for `COCCCN=C(Nc1ccc(C(=O)O)cc1)N1CCN(c2ncnc3ccccc23)CC1`, the max activity was 14.9%.

As for `Cc1ccc(-n2ncc3c(NCCCN4CCCC4=O)ncnc32)c(C)c1`, the max activity is 50%.

Regarding `CCc1ccccc1Nc1ncnc2c1cnn2-c1cccc(C)c1`, the max activity was 24.1% [at 10 µM].

`Clc1cccc(CNc2ncnc3c2cnn3-c2ccccc2)c1`: the max activity was 95.5% [at 10 µM].

As to `Clc1ccc(-n2ncc3c(NCCc4ccccc4)ncnc32)cc1`, the max activity is 36%.

In the case of `C=CCNc1ncnc2c1cnn2-c1ccc(C)cc1C`, the max activity is 27.6% [at 5 µM].

On to `COc1ccc(CCNc2ncnc3c2cnn3-c2cccc(C)c2)cc1OC`, for which the max activity was 11.8% [at 1.35 µM].

As to `Cc1cccc(-n2ncc3c(NCCc4ccccc4)ncnc32)c1`, the max activity was -21.4% [at 0.35 µM].

As to `Cc1cccc(Nc2ncnc3c2cnn3-c2ccc(C)cc2C)c1`, the max activity is -13.4% [at 10 µM].

Take `Cc1cccc(-n2ncc3c(NCCCn4ccnc4)ncnc32)c1`: the max activity is 38.7% [at 5 µM].

Turning to `COC(=O)CC(=O)Nc1ccc(-c2nc(-c3ccccc3)co2)cc1`, the max activity is 102%.

`COc1ccc(NC(=O)Nc2ccc(-c3nc(-c4ccccc4)co3)cc2)cc1Cl`: the max activity is 10%.

As for `NC(=O)CN1CCOCCOCCN(CC(N)=O)CCOCC1`, the max activity is 36.3% [at 10 µM].

As to `COc1ccc(-c2nc3c(s2)CN(C(=O)Nc2ccccc2C)CC3)cc1OC`, the max activity is -11.5% [at 0.35 µM].

For `C/C=C/c1ccc(C2[C@H]3CNC[C@@H]2N3Cc2ccc3c(c2)OCO3)cc1` (some centres undefined), the max activity is 24%.

Take `Cc1ccc(S(=O)(=O)N2[C@@H]3CNC[C@H]2C3c2ccc(/C=C/c3ccccc3)cc2)cc1` (some centres undefined): the max activity was 32.9% [at 10 µM].

Consider `O=C(CCC1Nc2c3ccccc3nc(=S)n2C1=O)NC1CC1` (centres undefined), for which the max activity was -17.9% [at 1.35 µM].

`COc1cccc(-c2ccc(C3[C@H]4CNC[C@@H]3N4C(=O)NC3CCCCC3)cc2)c1` (some centres undefined): the max activity is 32.8% [at 10 µM].

Take `C/C=C/c1ccc([C@H]2[C@@H](C#N)N(C(=O)NC3CCCCC3)[C@H]2CO)cc1`: the max activity was -14% [at 2.35 µM].

In the case of `COc1ccc(N2CCN(c3nc(-c4ccc(Cl)cc4)nc4ccccc34)CC2)cc1`, the max activity is 25.6%.

Consider `CCOC(=O)C1CCN(C(=O)c2ccc(-c3csc(CC)n3)cc2)CC1`, for which the max activity is 201% [at 10 µM].
